High-throughput results from PubChem.
miR122 inh = miR-122 sensor activation. Huh7 psiCHECK-miR122 Renilla luciferase sensor, 48 h. activation, % at 12.5 µM. 0.14% of 340,000 active. AID 623901;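 active = mean activation of 30% or more, with every replicate also reaching 30%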;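 also: higher luciferase signal means stronger suppression of miR-122 activity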
Hits are given with their value. The full list was thinned out, with hits kept by preference.

C[C@@H]1CN([C@H](C)CO)S(=O)(=O)c2ccc(Br)cc2O[C@H]1CN(C)C(=O)c1ccc2c(c1)OCO2 was read as miR122 inh inactive.
COc1cccc(C#Cc2ccc3c(c2)O[C@@H](CN(C)S(=O)(=O)c2ccccc2F)[C@@H](C)CN([C@H](C)CO)S3(=O)=O)c1 was read as miR122 inh inactive.
C[C@@H]1CN([C@@H](C)CO)S(=O)(=O)c2ccc(C#C[C@@H](C)O)cc2O[C@H]1CN(C)Cc1cccnc1 was read as miR122 inh inactive.
`C[C@@H]1CN([C@@H](C)CO)C(=O)c2cc(C#Cc3ccc(F)cc3)cnc2O[C@@H]1CN(C)C(=O)c1ccccc1F` gave miR122 inh inactive.
`Cc1cc(C(=O)Nc2ccc3c(c2)C(=O)N(C)[C@H]2CC[C@H](CC(=O)N[C@@H](C)c4ccccc4)O[C@H]2CO3)no1` gave miR122 inh 50.
COCC#Cc1cnc2c(c1)C(=O)N([C@H](C)CO)C[C@H](C)[C@@H](CN(C)S(=O)(=O)c1cccc(OC)c1)O2 was read as miR122 inh inactive.
`CC(C)NC(=O)N(C)C[C@H]1Oc2cc(C3=CCCCC3)ccc2S(=O)(=O)N([C@H](C)CO)C[C@@H]1C` gave miR122 inh inactive.
Screening COc1ccc(-c2ccc3c(c2)O[C@@H](CN(C)C(=O)c2ccccc2F)[C@H](C)CN([C@H](C)CO)S3(=O)=O)cc1 returned miR122 inh inactive.
`C[C@@H]1CN([C@@H](C)CO)S(=O)(=O)c2ccc(C#Cc3ccccc3F)cc2O[C@@H]1CN(C)C(=O)Cc1ccncc1` gave miR122 inh 57.
CC(=O)Nc1ccc2c(c1)C(=O)N(C)[C@H]1CC[C@@H](CC(=O)NCc3ccc(Cl)cc3)O[C@H]1CO2 was read as miR122 inh inactive.
Screening COCC#Cc1cnc2c(c1)C(=O)N([C@@H](C)CO)C[C@H](C)[C@H](CN(C)C(=O)Cc1ccccc1)O2 returned miR122 inh inactive.
Screening CCC(=O)Nc1ccc2c(c1)C(=O)N(C)C[C@@H](OC)[C@H](C)CN(Cc1ccccc1OC)[C@@H](C)CO2 returned miR122 inh inactive.
Cc1noc(C)c1NC(=O)N(C)C[C@H]1Oc2ncc(C#CCC(C)C)cc2C(=O)N([C@H](C)CO)C[C@@H]1C was read as miR122 inh inactive.
COc1cccc(OCc2cc(/C=N/Nc3ccc(C(=O)O)cc3)ccc2OC)c1 was read as miR122 inh 47.
For C[C@@H]1CN([C@H](C)CO)S(=O)(=O)c2ccc(-c3ccncc3)cc2O[C@H]1CN(C)Cc1ccccn1 the results were miR122 inh inactive.
CCC(=O)N(C)C[C@H]1Oc2cc(C#Cc3cccnc3)ccc2S(=O)(=O)N([C@@H](C)CO)C[C@H]1C was read as miR122 inh inactive.
CC(C)CC#Cc1ccc2c(c1)O[C@@H](CN(C)C(=O)NC1CCCC1)[C@H](C)CN([C@@H](C)CO)S2(=O)=O was read as miR122 inh inactive.
`COCC#Cc1cnc2c(c1)C(=O)N([C@H](C)CO)C[C@@H](C)[C@H](CN(C)C(=O)Nc1c(C)noc1C)O2` gave miR122 inh inactive.
Screening CCOC(=O)C1CCN(C(c2cccnc2)c2c(NC(=O)c3ccco3)sc(C)c2C)CC1 (configuration not stated) returned miR122 inh 39.
COc1ccc(NC(=O)N(C)C[C@@H]2Oc3ncc(C4=CCCC4)cc3C(=O)N([C@H](C)CO)C[C@@H]2C)cc1 was read as miR122 inh inactive.
C[C@@H]1CN([C@@H](C)CO)S(=O)(=O)c2ccc(Br)cc2O[C@@H]1CN(C)S(C)(=O)=O was read as miR122 inh inactive.
`C[C@@H]1CN([C@H](C)CO)S(=O)(=O)c2ccc(C#Cc3cccnc3)cc2O[C@@H]1CN(C)C(=O)C1CC1` gave miR122 inh inactive.
Screening CCNC(=O)Nc1ccc2c(c1)C(=O)N(C)[C@H]1CC[C@H](CC(=O)NCCN3CCCC3)O[C@@H]1CO2 returned miR122 inh 37.
For O=C(Nc1ncc(Cc2cccc(C(F)(F)F)c2)s1)c1ccc(-c2cccc([N+](=O)[O-])c2)o1 the results were miR122 inh 32.
Cc1ccc(-c2ccc3c(c2)O[C@@H](CN(C)Cc2cccc(C(=O)O)c2)[C@H](C)CN([C@H](C)CO)S3(=O)=O)cc1 was read as miR122 inh inactive.
For C[C@@H]1CN([C@@H](C)CO)S(=O)(=O)c2ccc(C#CC3CC3)cc2O[C@@H]1CN(C)Cc1ccccn1 the results were miR122 inh inactive.
Screening COc1cccc(NC(=O)N(C)C[C@@H]2Oc3cc(-c4cccc(C(=O)N(C)C)c4)ccc3S(=O)(=O)N([C@@H](C)CO)C[C@H]2C)c1 returned miR122 inh inactive.
For CCn1c(SCC(=O)Nc2ccc(N3CCOCC3)cc2)nnc1-c1ccc(OC)cc1 the results were miR122 inh inactive.
CN1C(=O)c2cc(NC(=O)c3cccs3)ccc2OC[C@@H]2O[C@@H](CC(=O)NCCN3CCCCC3)CC[C@H]21 was read as miR122 inh 83.
For C[C@H]1CN([C@@H](C)CO)S(=O)(=O)c2ccc(C#Cc3ccccc3)cc2O[C@@H]1CN(C)C(=O)Nc1ccc2c(c1)OCO2 the results were miR122 inh inactive.
CCC1=Nc2cc(C(=O)NCc3ccco3)ccc2Sc2ccc(C)cc21 was read as miR122 inh inactive.
`COCC(=O)Nc1ccc2c(c1)OC[C@@H](C)N(C(C)=O)C[C@@H](C)[C@@H](OC)CN(C)C2=O` gave miR122 inh inactive.
For CCC(=O)N(C)C[C@@H]1Oc2ncc(C#Cc3ccc(OC)cc3)cc2C(=O)N([C@@H](C)CO)C[C@@H]1C the results were miR122 inh inactive.
Screening CO[C@H]1CN(C)C(=O)c2cc(NC(=O)c3nc4ccccc4s3)ccc2OC[C@@H](C)N(Cc2ccncc2)C[C@H]1C returned miR122 inh inactive.
For Cc1cc(C(=O)Nc2ccc3c(c2)C(=O)N(C)[C@@H]2CC[C@@H](CC(=O)N[C@H](C)c4ccccc4)O[C@H]2CO3)no1 the results were miR122 inh 33.
For C[C@H]1CN([C@@H](C)CO)C(=O)c2cc(C#Cc3ccccc3F)cnc2O[C@H]1CN(C)C(=O)C1CCOCC1 the results were miR122 inh inactive.
`C[C@H]1CN([C@@H](C)CO)C(=O)c2cc(C#CCc3ccccc3)cnc2O[C@@H]1CN(C)Cc1ccccn1` gave miR122 inh inactive.
`CO[C@@H]1CN(C)C(=O)c2cc(NC(=O)C3CCOCC3)ccc2OC[C@@H](C)N(C)C[C@H]1C` gave miR122 inh inactive.
`CCc1ccccc1NC(=O)CN(C)C(=O)Cn1ncc(Cl)c(Cl)c1=O` gave miR122 inh 63.
COc1cccc(C#Cc2ccc3c(c2)O[C@@H](CN(C)C(=O)CN2CCOCC2)[C@H](C)CN([C@@H](C)CO)S3(=O)=O)c1 was read as miR122 inh inactive.
`COCC#Cc1cnc2c(c1)C(=O)N([C@@H](C)CO)C[C@H](C)[C@H](CN(C)Cc1ccccc1)O2` gave miR122 inh inactive.
Screening C[C@@H]1CN([C@@H](C)CO)S(=O)(=O)c2ccc(-c3cccc(C#N)c3)cc2O[C@@H]1CN(C)C(=O)Nc1ccccc1F returned miR122 inh inactive.
For COc1ccccc1-c1cnc2c(c1)C(=O)N([C@H](C)CO)C[C@H](C)[C@@H](CN(C)CC1CCCC1)O2 the results were miR122 inh inactive.
For CCCn1c(CC)nc([N+](=O)[O-])c1S(=O)(=O)c1ccccc1 the results were miR122 inh 48.
`COc1ccc(C#Cc2ccc3c(c2)O[C@H](CN(C)C)[C@H](C)CN([C@H](C)CO)S3(=O)=O)cc1` gave miR122 inh inactive.
For CC(C)NC(=O)N(C)C[C@@H]1Oc2cc(-c3ccccc3)ccc2S(=O)(=O)N([C@@H](C)CO)C[C@H]1C the results were miR122 inh inactive.
